In PubChem BioAssay (NCATS):
Inconclusive results are not listed. Active and inactive are the calls of the source. Calls follow the shape of the dose curve; as a rule, active = well fitted inhibition curve with a large enough effect; inconclusive = small, poorly fitted or top-dose-only effect; inactive = flat fitted curve, though single readings scatter.

What was measured:
Assay in all cases: qHTS profiling for inhibitors of Plasmodium falciparum proliferation (AID 504749); also: nearly all actives have a fitted effect of over 60% in size
Settings in all cases: P. falciparum in erythrocytes, SYBR Green DNA, 72 h; series mostly up to 28.7 µM
[1] = system: CP266
Procedure, shortened: (§1)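 In a 72 h erythrocytic culture (37 C, humidified, 5% CO2) at 2.5% hematocrit and 0.3% starting parasitemia, compounds were tested; SYBR Green I in detergent lysis buffer stained parasite DNA overnight.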

[2] = system: CP268
Procedure, shortened: as §1

[3] = system: CP269
Procedure, shortened: as §1

[4] = system: CP286
Procedure, shortened: as §1

[5] = system: CP291
Procedure, shortened: as §1

[6] = system: CP297
Procedure, shortened: as §1

[7] = system: CP305
Procedure, shortened: as §1

[8] = system: CP315
Procedure, shortened: as §1

[9] = system: CP325
Procedure, shortened: as §1

[10] = system: CP329
Procedure, shortened: as §1

[11] = system: CP335
Procedure, shortened: as §1

[12] = system: DFO2036
Procedure, shortened: as §1

[13] = system: DIV14
Procedure, shortened: as §1

[14] = system: DIV17
Procedure, shortened: as §1

[15] = system: DIV30
Procedure, shortened: as §1

[16] = system: Dd2
Procedure, shortened: as §1

[17] = system: ECU
Procedure, shortened: as §1

[18] = system: FAB9
Procedure, shortened: as §1

[19] = system: GB4
Procedure, shortened: as §1

[20] = system: HB3
Procedure, shortened: as §1

[21] = system: ICS
Procedure, shortened: as §1

[22] = system: JCK
Procedure, shortened: as §1

[23] = system: N140
Procedure, shortened: as §1

[24] = system: P93_24
Procedure, shortened: as §1

[25] = system: P94_40
Procedure, shortened: as §1

[26] = system: PAD
Procedure, shortened: as §1

[27] = system: PC15
Procedure, shortened: as §1

[28] = system: PC26
Procedure, shortened: as §1

[29] = system: PC49
Procedure, shortened: as §1

[30] = system: SC27B
Procedure, shortened: as §1

[31] = system: TAB109
Procedure, shortened: as §1

[32] = system: TAB113
Procedure, shortened: as §1

[33] = system: TAB165
Procedure, shortened: as §1

[34] = system: W2
Procedure, shortened: as §1

Measured: Potency

CC[C@@H]1/C=C(\C)C[C@H](C)C[C@H](OC)[C@H]2O[C@@](O)(C(=O)C(=O)N3CCCC[C@H]3C(=O)O[C@H](/C(C)=C/[C@@H]3CC[C@H](Cl)[C@H](OC)C3)[C@H](C)[C@@H](O)CC1=O)[C@H](C)C[C@@H]2OC
inactive: [1] | [2] | [3] | [4] | [5] | [6] | [7] | [8] | [9] | [10] | [11] | [12] | [13] | [14] | [15] | [16] | [17] | [18] | [19] | [20] | [21] | [22] | [23] | [24] | [25] | [26] | [27] | [28] | [29] | [30] | [31] | [32] | [33] | [34]
